# LDHA inh: inhibitors of human lactate dehydrogenase A. P00338. hit rate 0.15% among 480,000. activity change, % (values are at about 110 or 230 µM). purified LDHA, NADH/diaphorase-resazurin fluorescence; stronger effect = lower value. AID 1347041; in the data active means activity change below about -30%; inconclusive means mostly about -25% to -30%
#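 LDH5 2 nM; NADH 0.06 mM, pyruvate 0.2 mM; 200 mM Tris pH 7.4, EDTA, Tween-20; 5 min RT. Detection: diaphorase 0.133 mg/mL + resazurin 37 µM, fluorescence ex540/em590 at 0 and 20 min; normalized to enzyme-free and DMSO wells.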
# RGS4 inhibitor: inhibitors of human regulator of G protein signaling 4; P49798; Transcreener GDP fluorescence polarization, RGS4-accelerated GTP hydrolysis; Potency, µM (titrated, usually from 114 µM), hits mostly inhibitors; hit rate 0.039% among 390,000; further: nearly all actives have a fitted effect of over 75% in size
# Target sequence (P49798 whole entry, looked up): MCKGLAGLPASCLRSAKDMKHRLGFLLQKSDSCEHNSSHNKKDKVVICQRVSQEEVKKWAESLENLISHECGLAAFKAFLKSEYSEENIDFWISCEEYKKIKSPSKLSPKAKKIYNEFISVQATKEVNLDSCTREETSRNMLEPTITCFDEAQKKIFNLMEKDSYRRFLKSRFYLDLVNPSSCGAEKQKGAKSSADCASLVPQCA
#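 MLSMR compounds (23 nl, pin-transferred) preincubated 10 min at room temperature with a 500nM (2x) first reagent, then RGS4 at 900nM (2x) plus Transcreener GDP mix added; fluorescence polarization (620/688 nm) read before and after 90 min at 30 °C.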
# AT treatment: potential ataxia-telangiectasia treatments restoring KAP-1 phosphorylation | F2112 A-T fibroblasts, KAP-1 phosphorylation AlphaLISA; neocarzinostatin DNA damage 30 min before lysis | Potency, µM (titrated, usually from 57.5 µM), most hits filed as activators | hit rate 0.19% among 320,000 | AID 485349; further: nearly all actives have a fitted effect of over 45% in size
#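 ATM-like activity read as KAP-1 phosphorylation via AlphaLISA donor/acceptor antibody pairs after lysis and 6 hr at 25C. Cells were ATM-null patient fibroblasts (F2112, hTERT), dosed 60 min, then exposed to the DSB inducer NCS for 30 min.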
# Anesthetic bind: candidate novel general anesthetic via apoferritin binding | P02791 | apoferritin/1-aminoanthracene competitive binding, fluorescence | Potency, µM (series often up to 77.5 µM), usual class: inhibitors | hit rate 0.074% among 350,000 | AID 485281; further: nearly all actives have a fitted effect of over 20% in size
# Target sequence (P02791 2-175 limits assumed): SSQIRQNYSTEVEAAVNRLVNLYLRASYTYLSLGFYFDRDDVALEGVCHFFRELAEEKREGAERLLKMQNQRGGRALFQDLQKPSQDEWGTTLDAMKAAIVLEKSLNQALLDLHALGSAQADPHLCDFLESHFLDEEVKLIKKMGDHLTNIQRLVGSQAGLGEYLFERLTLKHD
#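 Probe: 1-aminoanthracene (50% saturated, PBS). Protein: horse-spleen apoferritin, 10 uM. Incubation: 10 min, room temperature. Detection: 380 nm excitation, 535 nm emission. Analysis: normalized response, four-parameter Hill.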
# Hits are given with their value; n = inactive; u = inconclusive; x = no result shown; ! = not active in a repeat; [ ] = remark or other dose. In the library only some 0.35% were active in any assay of this set; here they are far more common. Unless noted, the call rests on the fitted dose curve; in most records, active means well fitted curve in the direction sought with a large enough effect; inconclusive means small, poorly fitted or top-dose-only effect, or another doubt; inactive means no such curve, though single readings can be large; an effect the other way counts as inactive or inconclusive.
SMILES,LDHA inh,RGS4 inhibitor,AT treatment,Anesthetic bind
CCCCn1nc(NC(=O)c2cccs2)c2cc3cc(OC)ccc3nc21,n,n,28.2µM,n
O=[N+]([O-])c1ccc(CNc2cccc(F)c2)s1,n,n,n,u
Cc1cc2nn(-c3ccc(Cl)cc3)nc2cc1N,n,n,22.4µM,n
CCS(=O)(=O)c1ccc2oc(SCC(=O)NC34CC5CC(CC(C5)C3)C4)nc2c1,n,n,x,u
CCN1C(=O)c2cccc3c(N)ccc(c23)C1=O,n,n,40µM,n
Cc1ccc(NCc2ccc([N+](=O)[O-])s2)cc1,n,n,n,16µM
CCCn1nc(NC(=O)c2ccncc2)c2cc3ccccc3nc21,n,n,n,n
C[N+](C)(C)CCOC(=O)C1(c2ccccc2)CCCC1,n,n[11.4 µM],n,n
CC(=O)c1ccc(NS(=O)(=O)c2ccc(CC(C)C)cc2)cc1,n,n,x,35µM
Cc1ccc(Cc2cc(C)ncc2C)c(C)c1,n,x,x,x
Cn1c(O)c(/C=C2\C=Nc3ccccc32)sc1=Nc1ccc(C(=O)O)cc1,-35,n,n,n
COc1cc2nc(C)sc2cc1SC,n,n,40µM,n
COc1cc(C2CC(=O)Oc3c2c(=O)[nH]c2ccccc32)cc2c1OCO2 (stereo not drawn),-37.7,x,x,x
Cc1cccc(OCCOc2ccc3ccc(=O)oc3c2)c1,n,x,x,x
COc1ccc(-c2cc(=O)c3cc(OC(=O)C(C)C)ccc3o2)cc1,n,x,x,x
CC(C)COc1cccc(C(=O)Nc2ccc3oc(-c4ccncc4)nc3c2)c1,n,x,x,x
CC(=O)/C=C/c1ccccc1Oc1c(F)c(F)nc(F)c1F,n,n,31.6µM,n
COc1ccccc1N1CCN(CC(=O)NCC2CCCO2)CC1 (stereo not drawn),-43.3,n,n,n
O=C(NCCc1ccc2c(c1)OCCO2)c1ccc(NC(=O)c2cccs2)cc1,n,x,x,x
Brc1cccc(OCCN2CCCCC2)c1,-33.5,n,n,n
COc1ccccc1NCc1ccc([N+](=O)[O-])s1,n,n,n,u
Cc1ccccc1NCc1ccccc1O,n,u,n,18µM
COc1ccc2c(c1)CCc1c-2n[nH]c1C(=O)NCCC(C)C,n,n,n,n
C=C(C(=O)c1ccccc1)C(c1ccccc1)C(C)C(=O)c1ccccc1 (stereo not drawn),n,n,n,n
CCC(=O)Nc1cccc(-c2nnc(SCC(=O)NCc3ccco3)n2C)c1,-31,n,n,n
SMILES,LDHA inh,RGS4 inhibitor,AT treatment,Anesthetic bind
CCCN1CCN(c2cc(C(=O)O)c3cc(NC(=O)C(C)C)ccc3n2)CC1,n,x,x,x
CCOc1nc(OCC#N)nc(N2CCOCC2)n1,n,x,x,x
COc1ccc(-c2nc3n(c2C)Cc2ccccc2-3)cc1,n,n,22µM,n
O=C(NCc1ccccc1)c1ccc(CSc2nc3cccnc3n2Cc2ccccc2F)cc1,-33,n,x,n
CC[n+]1ccc(C[n+]2ccccc2)c2ccccc21,-39.7,u,n,n
CCOc1ccc(-c2nc(C#N)c(NCc3ccc4c(c3)OCO4)o2)cc1,-31!,n,n,n
Cc1ccc(C(C)C)c(OCC(=O)N/N=C/c2ccc(S(=O)(=O)O)o2)c1,n,n,14.1µM,n
COC(=O)Cc1cc(=O)n(-c2nc3ccccc3[nH]2)[nH]1,-40,n,n,n
C1CCC(NC(=NC2C3CC4CC(C3)CC2C4)N2CCOCC2)CC1 (stereo not drawn),x,0.34µM,x,n
CCCCc1c(CCC)c(=N)c2ccccc2n1C,-37.3,n,n,n
CN(C)c1cc(Nc2cccc(O)c2)c([N+](=O)[O-])c2nonc12,n,n,n,n
Cc1ccccc1C(=O)NCCc1c[nH]c2ccccc12,n,x,x,x
Cc1cnc(NC(=O)C(C)N2CCN(C)CC2)s1 (stereo not drawn),-31,n,n,n
Cc1[nH]c2ccccc2c1N=Nc1ccc(F)cc1,n,n,n,u
CC(=O)NCc1ccc(-c2csc(Nc3cccc(C(F)(F)F)c3)n2)o1,n,x,x,x
CN(CC(=O)NC(C)(C)C)C(=O)c1ccc2ccccc2n1,-33,x,x,x
CC1(C)CC(=O)C(Sc2ccccc2[N+](=O)[O-])=C(O)C1,-78.2,n,n,n
